Assay [1] can be described thus: NCI Yeast Anticancer Drug Screen. Data for the rad50 strain (AID 155).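 Note: 0% = growth of vehicle-only cultures of the same strain.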 Particulars: S. cerevisiae rad50 strain growth inhibition, stronger effect = higher value. The essentials:
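DNA repair mutant yeast, compound exposure, growth read-out; inhibition is taken relative to vehicle.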

Assay [2] in a line: NCI Yeast Anticancer Drug Screen. Data for the mec2-1 strain (AID 157). Particulars: S. cerevisiae mec2-1 strain, stronger effect = higher value. The essentials: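 Growth inhibition is read against vehicle-treated controls after compound exposure of the mec2-1 yeast strain, which is defective in DNA damage repair or cell cycle control.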
Assay [3] in a line: NCI Yeast Anticancer Drug Screen. Data for the sgs1 mgt1 strain (AID 161).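 Note: 0% = growth of cultures given vehicle only.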 Conditions: S. cerevisiae sgs1 mgt1 strain, stronger effect = higher value. The essentials:
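Yeast cells carrying a defined DNA-repair defect were exposed to test compounds. Growth inhibition was measured relative to vehicle-treated controls.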

Assay [4] can be described thus: NCI Yeast Anticancer Drug Screen. Data for the cln2 rad14 strain (AID 165).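 Note: 0% = growth equal to vehicle treated cultures.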 Particulars: S. cerevisiae cln2 rad14 strain, stronger effect = higher value. Summed up:
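Growth inhibition, relative to vehicle-treated controls, is the read-out. The test organism is a yeast strain with defined genetic alterations, cln2 rad14.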

The nature of assay [5]: NCI Yeast Anticancer Drug Screen. Data for the bub3 strain (AID 167). Conditions: S. cerevisiae bub3 mutant strain, stronger effect = higher value. Summed up:
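In this screen, a yeast mutant lacking normal mitotic checkpoint function is challenged with compound. Relative growth versus vehicle gives the inhibition value.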

The nature of assay [6]: NCI Yeast Anticancer Drug Screen. Data for the mlh1 rad18 strain (AID 175). Conditions: S. cerevisiae mlh1 rad18 strain growth inhibition, stronger effect = higher value. The essentials:
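Cells of a genetically altered yeast strain, deficient in DNA damage repair, were treated with compound. Their growth was then compared with that of vehicle-treated cultures to give inhibition.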

Setting [7] is: at 5.0 µM (retest, dose inferred, filed as 0.5).
Where [8] appears, read: at 50.0 µM (retest, dose inferred, filed as 5.0).

Compounds without any hit were thinned out: in the full panel of roughly 79,000, 15% have a hit. Values without a mark were called inactive. Active and inactive are the calls of the source. Cut-off read from the data, not from the text of the source: active = growth inhibition above about 70%; inactive = the rest.

In the case of `CCCCN(CCC(=O)O)c1ccc(/C=C\c2ccnc3ccccc23)cc1`, the growth inhibition in assay [1] (setting [7]) was 8%; in assay [1] (setting [8]), 89% (active); in assay [1] (at 50.0 µM) it was 94.2% (active); in assay [2] (setting [7]), 6%; in assay [2] (setting [8]) it was 89% (active); in assay [2] (at 50.0 µM), 93.5% (active). In addition, the growth inhibition in assay [3] (setting [7]) was 21%; in assay [3] (setting [8]), 90% (active); in assay [3] (at 50.0 µM) it was 95.6% (active); in assay [4] (setting [7]), 15%; in assay [4] (setting [8]) it was 82% (active); in assay [4] (at 50.0 µM), 88.7% (active). The growth inhibition in assay [5] (setting [7]) is -2%; in assay [5] (setting [8]) it was 68%; in assay [5] (at 50.0 µM) it was 96.3% (active); in assay [6] (setting [7]), 0%; in assay [6] (setting [8]), 89% (active); in assay [6] (at 50.0 µM), 93% (active).
Consider `CCCCCCCCCC1OCC(O)CO1` (configuration not stated) (tested in a mixture with another compound), for which the growth inhibition is 7% in assay [1] (setting [7]); 66% in assay [1] (setting [8]); 99% (active) in assay [1] (at 50.0 µM); 9% in assay [2] (setting [7]); 79% (active) in assay [2] (setting [8]); 96.1% (active) in assay [2] (at 50.0 µM). Also, the growth inhibition in assay [3] (setting [7]) is 10%; in assay [3] (setting [8]) it was 96% (active); in assay [3] (at 50.0 µM) it was 98.7% (active); in assay [4] (setting [7]), 3%; in assay [4] (setting [8]) it was 90% (active); in assay [4] (at 50.0 µM), 86.4% (active). Moreover, the growth inhibition was 8% in assay [5] (setting [7]); 87% (active) in assay [5] (setting [8]); 89.3% (active) in assay [5] (at 50.0 µM); 12% in assay [6] (setting [7]); 98% (active) in assay [6] (setting [8]); 99.5% (active) in assay [6] (at 50.0 µM).
With `CCCCCCCCCCCCOP(=O)(N1CC1(C)C)N1CC1(C)C` (configuration not stated), the growth inhibition was 4% in assay [1] (setting [7]); 61% in assay [1] (setting [8]); 72.7% (active) in assay [1] (at 50.0 µM); 2% in assay [2] (setting [7]); 71% (active) in assay [2] (setting [8]); 58.1% in assay [2] (at 50.0 µM). The growth inhibition in assay [3] (setting [7]) was 1%; in assay [3] (setting [8]), 67%; in assay [3] (at 50.0 µM), 82.8% (active); in assay [4] (setting [7]) it was 16%; in assay [4] (setting [8]) it was 72% (active); in assay [4] (at 50.0 µM), 34.2%. The growth inhibition is 24% in assay [5] (setting [7]); 97% (active) in assay [5] (setting [8]); 87.3% (active) in assay [5] (at 50.0 µM); 4% in assay [6] (setting [7]); 87% (active) in assay [6] (setting [8]); 80.5% (active) in assay [6] (at 50.0 µM).
For the compound `c1ccc(B2OC(c3ccccc3)C(c3ccccc3)O2)cc1` (configuration not stated), the growth inhibition is -19% in assay [1] (setting [7]); -12% in assay [1] (setting [8]); 3.35% in assay [1] (at 50.0 µM); -18% in assay [2] (setting [7]); -21% in assay [2] (setting [8]); -0.45% in assay [2] (at 50.0 µM). The growth inhibition in assay [3] (setting [7]) was -7%; in assay [3] (setting [8]), -9%; in assay [3] (at 50.0 µM) it was 10.8%; in assay [4] (setting [7]) it was 24%; in assay [4] (setting [8]) it was 7%; in assay [4] (at 50.0 µM), 5.85%. Moreover, the growth inhibition in assay [5] (setting [7]) was -4%; in assay [5] (setting [8]) it was -3%; in assay [5] (at 50.0 µM), 11.2%; in assay [6] (setting [7]), -13%; in assay [6] (setting [8]) it was 9%; in assay [6] (at 50.0 µM), 8.85%.
Regarding `O=Cc1[nH]c(=S)[nH]c(=O)c1CCCc1ccccc1`, the growth inhibition is -15% in assay [1] (setting [7]); 79% (active) in assay [1] (setting [8]); 95.8% (active) in assay [1] (at 50.0 µM); -7% in assay [2] (setting [7]); 90% (active) in assay [2] (setting [8]); 78.2% (active) in assay [2] (at 50.0 µM). Also, the growth inhibition in assay [3] (setting [7]) is 15%; in assay [3] (setting [8]), 97% (active); in assay [3] (at 50.0 µM), 98.5% (active); in assay [4] (setting [7]), 17%; in assay [4] (setting [8]), 92% (active); in assay [4] (at 50.0 µM), 82.3% (active). For the same compound, the growth inhibition is 5% in assay [5] (setting [7]); 95% (active) in assay [5] (setting [8]); 85% (active) in assay [5] (at 50.0 µM); 11% in assay [6] (setting [7]); 97% (active) in assay [6] (setting [8]); 98.2% (active) in assay [6] (at 50.0 µM).
Turning to `Nc1ncc2ccccc2c1-c1ccc(NC(=O)CCCl)cc1`, the growth inhibition in assay [1] (setting [7]) was -1%; in assay [1] (setting [8]) it was 36%; in assay [1] (at 50.0 µM), 70% (active); in assay [2] (setting [7]), -3%; in assay [2] (setting [8]) it was 40%; in assay [2] (at 50.0 µM) it was 14.8%. Further, the growth inhibition is -2% in assay [3] (setting [7]); 39% in assay [3] (setting [8]); 31.6% in assay [3] (at 50.0 µM); -1% in assay [4] (setting [7]); 23% in assay [4] (setting [8]); -4.85% in assay [4] (at 50.0 µM). In addition, the growth inhibition is 6% in assay [5] (setting [7]); 59% in assay [5] (setting [8]); 21.6% in assay [5] (at 50.0 µM); -2% in assay [6] (setting [7]); 55% in assay [6] (setting [8]); 45% in assay [6] (at 50.0 µM).
As for `CC(=O)OCCc1ccc(CCc2ccccc2)cc1`, the growth inhibition in assay [1] (setting [7]) was 13%; in assay [1] (setting [8]), 47%; in assay [1] (at 50.0 µM), 40.3%; in assay [2] (setting [7]), 1%; in assay [2] (setting [8]), 4%; in assay [2] (at 50.0 µM) it was 18.6%. In addition, the growth inhibition in assay [3] (setting [7]) is 6%; in assay [3] (setting [8]) it was 28%; in assay [3] (at 50.0 µM), 18.6%; in assay [4] (setting [7]), 4%; in assay [4] (setting [8]), -6%; in assay [4] (at 50.0 µM), -31.6%. Besides, the growth inhibition was 8% in assay [5] (setting [7]); 45% in assay [5] (setting [8]); 67.7% in assay [5] (at 50.0 µM); 6% in assay [6] (setting [7]); -4% in assay [6] (setting [8]); 62.6% in assay [6] (at 50.0 µM).
Turning to `O=C1CCC(O)N1CN1C(=O)CCC1O` (configuration not stated), the growth inhibition was -4% in assay [1] (setting [7]); 1% in assay [1] (setting [8]); 36.1% in assay [1] (at 50.0 µM); -4% in assay [2] (setting [7]); -17% in assay [2] (setting [8]); 18.4% in assay [2] (at 50.0 µM). The growth inhibition was 9% in assay [3] (setting [7]); -3% in assay [3] (setting [8]); 22.9% in assay [3] (at 50.0 µM); -17% in assay [4] (setting [7]); 10% in assay [4] (setting [8]); 20.8% in assay [4] (at 50.0 µM). Moreover, the growth inhibition in assay [5] (setting [7]) is 18%; in assay [5] (setting [8]) it was -4%; in assay [5] (at 50.0 µM), 22.1%; in assay [6] (setting [7]) it was -6%; in assay [6] (setting [8]) it was -10%; in assay [6] (at 50.0 µM), 46.5%.
For the compound `O=C(C(=Cn1c(=S)[nH]c2ccc([N+](=O)[O-])cc21)C(=O)c1ccccc1)c1ccccc1`, the growth inhibition in assay [1] (setting [7]) is -10%; in assay [1] (setting [8]), 3%; in assay [1] (at 50.0 µM), 98% (active); in assay [2] (setting [7]), -14%; in assay [2] (setting [8]), -2%; in assay [2] (at 50.0 µM), 92.5% (active). In addition, the growth inhibition in assay [3] (setting [7]) was -7%; in assay [3] (setting [8]), 1%; in assay [3] (at 50.0 µM), 92.2% (active); in assay [4] (setting [7]), -23%; in assay [4] (setting [8]) it was -17%; in assay [4] (at 50.0 µM), 74.8% (active). Also, the growth inhibition in assay [5] (setting [7]) is -5%; in assay [5] (setting [8]), 6%; in assay [5] (at 50.0 µM), 94.9% (active); in assay [6] (setting [7]), -4%; in assay [6] (setting [8]), 0%; in assay [6] (at 50.0 µM), 96.3% (active).

The values above are taken from PubChem BioAssay (NCI).
